HT1080 IDH1KD tx: qHTS for induction of synthetic lethality in tumor cells producing 2HG: qHTS for the HT-1080-IDH1KD cell line. HT-1080 IDH1 knockdown viability, ATP luminescence, 48 h. Potency, µM (titrated, usually from 46.1 µM), for inactives: at the highest dose activity, negative = toxicity, hits mostly cytotoxic. actives 2% (n = 360,000). AID 686971, 2013;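 further: potency means the concentration at half of the fitted maximal effect; 0% = DMSO wells and -100% = cell-free medium wells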
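In this qHTS, HT-1080 cells depleted of IDH1 are exposed for 48 h at 37 °C to compound titrations. Toxicity is scored from CellTiter-Glo luminescence, with DMSO as full viability and medium alone as none.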
DT40 TDP1 no CPT: qHTS for Inhibitors of human tyrosyl-DNA phosphodiesterase 1 (TDP1): qHTS in cells in absence of CPT; DT40 Tdp1-/- hTDP1 cells, no CPT, ATP luminescence, 48 h; Potency, µM (series often up to 46.2 µM), for inactives: at the top dose activity change, negative = growth inhibition, most hits filed as inhibitors; actives 15% (n = 420,000); AID 686978, 2013; further: potency means the concentration at half of the fitted maximal effect; nearly all actives have a fitted effect of over 55% in size
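No-CPT arm: Tdp1-/-;hTDP1 DT40 cells (400/well) plus compounds, incubated ≥48 hr at 37 °C. Readout CellTiter-Glo luminescence.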
TDP1 cell CPT: qHTS for Inhibitors of human tyrosyl-DNA phosphodiesterase 1 (TDP1): qHTS in cells in presence of CPT; chicken DT40 Tdp1-/-;hTDP1 cells + 20 nM CPT, ATP luminescence, 48 h; Potency, µM (doses to about 46.2 µM), for the others: at the top dose activity change, negative = growth inhibition, most hits filed as inhibitors; actives 12% (n = 420,000); AID 686979, 2013; further: potency means the concentration at half of the fitted maximal effect; nearly all actives have a fitted effect of over 55% in size
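Chicken DT40 Tdp1-/- cells stably complemented with human TDP1 were seeded at 400 cells/well in medium containing 20 nM camptothecin, exposed to pin-transferred compounds, and grown at 37 °C for at least 48 hr. Viability was read as ATP luminescence.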
IL-1B inflam inh: qHTS for Inhibitors of Inflammasome Signaling: IL-1-beta AlphaLISA Primary Screen; activity change, % at 57.5 µM; AID 743279, 2014; actives 4.7% (n = 360,000); THP-1 LPS/ATP IL-1B secretion, AlphaLISA, 16 h; hits give low values; in the data active means activity change below about -50%; inconclusive means mostly about -30% to -49%
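Secreted IL-1B measured by AlphaLISA bead assay after 16 h compound exposure of THP-1 cells; compounds (final up to 57.5 uM) added 1 h before LPS (250 ng/mL) and ATP (1.25 mM) stimulation; lower signal means less secretion.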
HT1080-NT tox: qHTS for induction of synthetic lethality in tumor cells producing 2HG: qHTS for the HT-1080-NT fibrosarcoma cell line; HT-1080-NT fibrosarcoma viability, CellTiter-Glo ATP luminescence, 48 h; Potency, µM (titrated, usually from 46.1 µM), without a hit: at the top dose activity, negative = less viability, usual class: cytotoxic; actives 1.6% (n = 360,000);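 further: NT is the 2HG producing partner of a matched IDH1 knockdown line; potency means the concentration at half of the fitted maximal effect; 0% = DMSO-treated cells and -100% = media-only wells without cells; nearly all actives have a fitted effect of over 55% in size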
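750 cells/well, RPMI + 5% FBS; 2 h settle, compound pin-transfer, 48 h at 37 degrees C. CellTiter-Glo 10 min RT, luminescence. Normalized to DMSO and media-only wells.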
An asterisk follows results filed as active; [ ] = another dose, or the depositor's remark. Sampled rows, rich in hits. Any-hit rate of the full collection: about 19%. Unless noted, the call rests on the fitted dose curve; in most records, active means well fitted curve in the direction sought with a large enough effect; inconclusive means small, poorly fitted or top-dose-only effect, or another doubt; inactive means no such curve, though single readings can be large; an effect the other way counts as inactive or inconclusive. Unless noted, on the % scale 0 is the no-effect control and ±100 the full control effect.

Results for CN(C)c1ccc2c(c1)OC(N)=C(C#N)C2c1cccc(F)c1 (configuration not stated) ?
HT1080 IDH1KD tx: 0.224µM*; DT40 TDP1 no CPT: 0.0206µM*; TDP1 cell CPT: 0.0206µM*; IL-1B inflam inh: -21.5; HT1080-NT tox: 0.178µM*

Results for COc1ccc(C(CC(=O)NCc2ccc(Cl)cc2)N2Cc3ccccc3C2=O)cc1OC (configuration not stated) ?
DT40 TDP1 no CPT: 13µM*; TDP1 cell CPT: 18.4µM*

How did Cc1ccc(CN2CCc3c(OCc4ccc(F)cc4)cccc3C2=O)cc1 do in these assays?
HT1080 IDH1KD tx: -18.3%; DT40 TDP1 no CPT: inconclusive; TDP1 cell CPT: inconclusive; IL-1B inflam inh: -62.2*; HT1080-NT tox: -20.9%

How did O=C(CCC(=O)Nc1nnc(C2CCCCC2)s1)Nc1ccccc1 do in these assays?
HT1080 IDH1KD tx: 13.4%; DT40 TDP1 no CPT: 20.1%; TDP1 cell CPT: -1.2%; IL-1B inflam inh: 13.0; HT1080-NT tox: 16.8%

Results for CCc1ccc(NC(=O)c2cnn(-c3ccccc3)c2C2CCNCC2)cc1 ?
HT1080 IDH1KD tx: 8.3%; DT40 TDP1 no CPT: 17.0%; TDP1 cell CPT: -12.1%; IL-1B inflam inh: 0.6; HT1080-NT tox: 11.0%

How did COc1ccc(OC)c(N(CC(=O)Nc2cccc(C(F)(F)F)c2)S(C)(=O)=O)c1 do in these assays?
HT1080 IDH1KD tx: -1.7%; DT40 TDP1 no CPT: inconclusive; TDP1 cell CPT: 10.0%; IL-1B inflam inh: -0.3; HT1080-NT tox: -17.5%

How did Cc1ccccc1NC(=O)C(NC1CCCCC1)C(C)C (configuration not stated) do in these assays?
HT1080 IDH1KD tx: -16.4%; DT40 TDP1 no CPT: 4.4%; TDP1 cell CPT: 3.9%; IL-1B inflam inh: -12.4; HT1080-NT tox: -1.4%

What do the screens show for `O=C1CC2(CCN(C(=O)c3ccc(F)c(F)c3)CC2)Oc2ccccc21`?
HT1080 IDH1KD tx: 2.3%; DT40 TDP1 no CPT: inconclusive; TDP1 cell CPT: 29.1µM*; IL-1B inflam inh: -10.8; HT1080-NT tox: 0.1%

What do the screens show for `O=C(CN1CCCC1)OCCCC1CCCCC1`?
HT1080 IDH1KD tx: 2.5%; DT40 TDP1 no CPT: -6.7%; TDP1 cell CPT: -8.5%; IL-1B inflam inh: 22.8; HT1080-NT tox: 6.6%

What do the screens show for `COc1ncc2nc(-c3cn(C)c4ccccc34)c(=O)n(Cc3ccc(F)cc3)c2n1`?
DT40 TDP1 no CPT: 2.1%; TDP1 cell CPT: 10.5%

What do the screens show for `O=C(COC(=O)CSc1ccc([N+](=O)[O-])cc1)NCCCc1ccccc1`?
HT1080 IDH1KD tx: -6.7%; DT40 TDP1 no CPT: inconclusive; TDP1 cell CPT: 14.6µM*; IL-1B inflam inh: 6.4; HT1080-NT tox: -5.8%

How did COc1ccc(-n2ccc(-c3nn(-c4cccc(C(F)(F)F)c4)ccc3=O)n2)cc1 do in these assays?
HT1080 IDH1KD tx: -5.0%; DT40 TDP1 no CPT: 18.4µM*; TDP1 cell CPT: inconclusive; IL-1B inflam inh: -12.5; HT1080-NT tox: -6.4%

Results for Cc1cc(C(=O)CSc2nnc(-c3cccs3)n2Cc2ccccc2)c(C)n1C ?
HT1080 IDH1KD tx: -5.4%; DT40 TDP1 no CPT: inconclusive; TDP1 cell CPT: inconclusive; IL-1B inflam inh: inconclusive; HT1080-NT tox: -5.0%

What do the screens show for `Cc1nc2ccc(NC(=O)Nc3ccnc4cccnc34)cc2o1`?
DT40 TDP1 no CPT: 21.1µM*; TDP1 cell CPT: inconclusive
